Measured values reported in PubChem BioAssay (NCATS).
Several values for one entry are separate records, joined by “and”; a condition that tells them apart may be missing. Equal values may be shown once. Results filed as inconclusive are left out. A call without a number means that no potency is given here. Activity calls are given as the source filed them. Unless noted, calls follow the shape of the dose curve; as a rule, active = well fitted curve in the direction sought with a large enough effect; inconclusive = small, poorly fitted or top-dose-only effect, or another doubt; inactive = no such curve, though single readings can be large; an effect the other way counts as inactive or inconclusive.

How the values were obtained:
[1] = P-glycoprotein substrates identified in KB-8-5-11 adenocarcinoma cell line, qHTS therapeutic library screen (AID 1346987); settings: KB-8-5-11 (P-gp overexpressing) viability, CellTiter-Glo, 72 h; series mostly up to 44.5 µM; also: nearly all actives have a fitted effect of over 65% in size
How it was run: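 Human cervical adenocarcinoma KB-8-5-11 cells, selected in colchicine to over-express P-gp and assayed without it, were exposed for 72 h to titrated compounds. An ATP-based luminescent viability signal gave AC50.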

[2] = NS1 protein of Zika virus - qHTS assay to identify small molecule inhibitors in human HEK 293 cells (AID 1347053); settings: HEK293 ZIKV MR766 infection, NS1 TR-FRET, 24 h; series mostly up to 46.1 µM; also: nearly all actives have a fitted effect of over 55% in size
How it was run: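 Read-out is a two-antibody TR-FRET for ZIKV NS1, normalized between uninfected cells and infected cells. Compound added 1 h before MR766 infection at MOI 0.5; human HEK 293 cells incubated 24 h, 37 C.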

[3] = qHTS for Inhibitors of the Functional Ribonucleoprotein Complex (vRNP) of Lassa (LASV) Arenavirus: LASV Primary Screen - GLuc reporter signal (AID 1347082; calls by dose curve; tested in HEK293 reporter line; also: nearly all actives have a fitted effect of over 60% in size); settings: LASV minigenome vRNP, Gaussia luciferase reporter; series mostly up to 57.5 µM
[4] = qHTS for Inhibitors of the Functional Ribonucleoprotein Complex (vRNP) of Lassa (LASV) Arenavirus: Viability assay - alamar blue signal for LASV Primary Screen (AID 1347083; calls by dose curve; tested in HEK293 reporter line; also: nearly all actives have a fitted effect of over 80% in size); settings: cell viability, alamar blue fluorescence (LASV minigenome counter-screen); series mostly up to 57.5 µM
[5] = qHTS for Inhibitors of the Functional Ribonucleoprotein Complex (vRNP) of Lymphocytic Choriomeningitis Arenaviruses (LCMV): Viability assay - alamar blue signal for LCMV Primary Screen (AID 1347085; calls by dose curve; tested in HEK293 reporter line; also: nearly all actives have a fitted effect of over 80% in size); settings: alamar blue viability counter-screen, LCMV vRNP screen cells; series mostly up to 57.5 µM
[6] = molecular target: Nucleoprotein (Lymphocytic choriomeningitis virus (strain Armstrong)) (UniProt P09992); experiment: qHTS for Inhibitors of the Functional Ribonucleoprotein Complex (vRNP) of Lymphocytic Choriomeningitis Arenaviruses (LCMV): LCMV Primary Screen - GLuc reporter signal (AID 1347086; calls by dose curve; also: nearly all actives have a fitted effect of over 70% in size); settings: LCMV minigenome vRNP cell assay, Gaussia luciferase reporter; series mostly up to 57.5 µM
Chain of Nucleoprotein (Lymphocytic choriomeningitis virus (strain Armstrong)) (P09992 whole entry, looked up): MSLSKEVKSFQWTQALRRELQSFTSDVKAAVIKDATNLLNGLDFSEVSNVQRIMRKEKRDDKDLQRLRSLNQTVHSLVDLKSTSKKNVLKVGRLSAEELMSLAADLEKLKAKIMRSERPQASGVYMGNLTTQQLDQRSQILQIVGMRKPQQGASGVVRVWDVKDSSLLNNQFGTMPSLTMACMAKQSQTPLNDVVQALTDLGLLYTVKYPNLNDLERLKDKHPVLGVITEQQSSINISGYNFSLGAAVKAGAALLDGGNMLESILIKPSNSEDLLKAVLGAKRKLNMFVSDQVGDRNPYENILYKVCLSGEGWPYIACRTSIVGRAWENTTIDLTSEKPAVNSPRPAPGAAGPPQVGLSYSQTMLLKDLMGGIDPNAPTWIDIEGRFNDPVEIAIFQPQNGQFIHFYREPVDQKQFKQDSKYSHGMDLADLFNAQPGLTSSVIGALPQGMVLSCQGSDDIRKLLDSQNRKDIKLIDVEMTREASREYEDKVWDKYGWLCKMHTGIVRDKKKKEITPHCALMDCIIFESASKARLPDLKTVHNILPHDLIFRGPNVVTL

[7] = qHTS of pediatric cancer cell lines to identify multiple opportunities for drug repurposing: Primary screen for TC32 cells (AID 1347089); settings: TC32 Ewing sarcoma viability, CellTiter-Glo luminescence, 48 h; series mostly up to 45.8 µM; also: nearly all actives have a fitted effect of over 60% in size
How it was run: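 Luminescent ATP read-out (CellTiter-Glo) of metabolically active TC32 cells after 48 h exposure. Concentration-response curves came from 11-point (MIPE, 0.78 nM–46 µM) or 8-point (NPC, 0.59 nM–46 µM) primary titrations; follow-up used 11 points.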

[8] = qHTS of pediatric cancer cell lines to identify multiple opportunities for drug repurposing: Primary screen for DAOY cells (AID 1347090); settings: DAOY medulloblastoma viability, CellTiter-Glo luminescence, 48 h; series mostly up to 46 µM; also: nearly all actives have a fitted effect of over 55% in size
How it was run: (§1)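 Eight- or eleven-point concentration series, 48 h treatment at 37 degrees C in growth media; readout CellTiter-Glo luminescence. Potency and efficacy were taken from the concentration-response curves.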

[9] = qHTS of pediatric cancer cell lines to identify multiple opportunities for drug repurposing: Primary screen for SJ-GBM2 cells (AID 1347091); settings: SJ-GBM2 viability, CellTiter-Glo luminescence, 48 h; series mostly up to 46 µM
How it was run: as §1

[10] = qHTS of pediatric cancer cell lines to identify multiple opportunities for drug repurposing: Primary screen for A673 cells (AID 1347092); settings: A673 Ewing sarcoma viability, CellTiter-Glo ATP luminescence, 48 h; series mostly up to 46 µM; also: nearly all actives have a fitted effect of over 45% in size
How it was run: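 Cell viability of A673 measured by CellTiter-Glo ATP luminescence after 48 hours compound exposure. Dilution series spanned 0.78 nM to 46 µM (MIPE, 11-point) or 0.59 nM to 46 µM (NPC, 8-point); bortezomib 2.3 uM positive control.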
Potency is read from the fitted curve at half-maximal effect.

SMILES	Potency [1]	Potency [2]	Potency [3]	Potency [4]	Potency [5]	Potency [6]	Potency [7]	Potency [8]	Potency [9]	Potency [10]
Nc1ccc(Cl)cc1	inactive	inactive	inactive	inactive	inactive	inactive	inactive	inactive	inactive	inactive
O=S(=O)(CC1CS1)c1ccc(Oc2ccccc2)cc1 (configuration not stated)	inactive	inactive	inactive	inactive	inactive	inactive			26.4 µM (active)	9.35 µM (active)
CC(=CCCC1=CCC(C2=CC(=O)OC2O)OC1O)CCC1=C(C)CCCC1(C)C (configuration not stated)	inactive	inactive	inactive	inactive	inactive	inactive	inactive	inactive	inactive	inactive
Nc1c(Cl)c(Cl)c(Cl)c(Cl)c1Cl	inactive	inactive	inactive	inactive	inactive	inactive	inactive	inactive	inactive	inactive
CCO/N=C(\CC)C1=C(O)CC(c2c(C)cc(C)cc2C)CC1=O (configuration not stated)	inactive	inactive	inactive	inactive	inactive	inactive	inactive	inactive		inactive
CCN1CCN(C(=O)Cc2ccc(Nc3ncc(F)c(Nc4ccc(C(=O)Nc5ccccc5Cl)cc4)n3)cc2)CC1	2.96 µM (active) and 1.16 µM (active)	11.8 µM (active)	inactive	4.32 µM (active)	6.85 µM (active)			3.72 µM (active)	2.35 µM (active)	2.96 µM (active)
CCN(CC)C(=O)c1ccc(C2=CC3(CCNCC3)Oc3cccc(O)c32)cc1	inactive	inactive	inactive	inactive	inactive	inactive	inactive	inactive	inactive	inactive
Cc1[nH]nc2ccc(-c3cncc(OC[C@@H](N)Cc4c[nH]c5ccccc45)c3)cc12	526 nM (active) and 5.17 µM (active)	5.9 µM (active)	0.485 µM (active)	0.172 µM (active)	0.432 µM (active)	0.243 µM (active)	1.86 µM (active)	1.87 µM (active)	1.05 µM (active)	0.118 µM (active)
CCCC[N+]1(C)[C@H]2CC(OC(=O)[C@H](CO)c3ccccc3)C[C@H]1[C@H]1O[C@H]12 (some centres not stated)	inactive	inactive	inactive	inactive	inactive	inactive	inactive	inactive	inactive	inactive
COc1cc2cc(c1Cl)N(C)C(=O)C[C@H](OC(=O)C(C)C)[C@]1(C)O[C@H]1[C@H](C)[C@@H]1C[C@@](O)(NC(=O)O1)[C@H](OC)C=CC=C(C)C2	1 nM (active)	inactive	inactive	inactive	inactive	inactive	0.208 µM (active)		0.001 µM (active)	0.001 µM (active)
O=[N+]([O-])c1ccc([As](=O)(O)O)cc1	inactive	inactive	inactive	inactive	inactive	inactive	inactive	inactive	inactive	inactive
O=[N+]([O-])/N=C1\NCCN1Cc1ccc(Cl)nc1	inactive	inactive	inactive	inactive	inactive	inactive	inactive	inactive	inactive	inactive
CC(C)NCC(O)c1ccc([N+](=O)[O-])cc1 (configuration not stated)	inactive	inactive	inactive	inactive	inactive	inactive	inactive	inactive	inactive	inactive
C[C@]12COC(=O)C[C@@H]1CC[C@@H]1[C@H]2CC[C@@]2(C)[C@H]1CC[C@]2(C)O	inactive	inactive	inactive	inactive	inactive	inactive	inactive	inactive	inactive	inactive
CC(O)CN1CCN(CC(=O)[O-])CCN(CC(=O)[O-])CCN(CC(=O)[O-])CC1.[Gd+3] (configuration not stated)	inactive	inactive	inactive	inactive	inactive	inactive	inactive	inactive	inactive	inactive
CC1(N2CCC(n3c([C@@H]4CCCNC4)nc4ccccc43)CC2)CCCCCCC1	23.5 µM (active) and 20.6 µM (active)	20.9 µM (active)	inactive	inactive	inactive	inactive	inactive	inactive		11.8 µM (active)
COc1cccc2c1[C@]13CCN(CC4CC4)[C@H](C2)[C@]1(OC)CCC(=O)C3	inactive	inactive	inactive	inactive	inactive	inactive	inactive	inactive	inactive	inactive

SMILES	Potency [1]	Potency [2]	Potency [3]	Potency [4]	Potency [5]	Potency [6]	Potency [7]	Potency [8]	Potency [9]	Potency [10]
O=C1CCC[C@@H]2[C@H]3CCCN4CCC[C@@H](CN12)[C@@H]34	inactive	inactive	inactive	inactive	inactive	inactive		inactive	inactive	inactive
CCOP(=O)(OCC)C(C)NC(=O)N(CCCl)N=O (configuration not stated)	inactive	inactive	inactive	inactive	inactive	inactive	inactive	inactive		inactive
CCOC(=O)c1cncn1[C@H](C)c1ccccc1	inactive	inactive	inactive	inactive	inactive	inactive	inactive	inactive	inactive	inactive
C[C@]12CCC(=O)C(O)=C1CC[C@@H]1[C@H]3CCC(=O)[C@@]3(C)CC[C@@H]12	inactive	inactive	inactive	inactive	inactive	inactive	inactive	inactive	inactive	inactive
COC(=O)c1cncn1C(C)c1ccccc1 (configuration not stated)	inactive	inactive	inactive	inactive	inactive	inactive	inactive	inactive	inactive	inactive
C[C@@H]1CC[C@H]2[C@@H](C)C(=O)O[C@@H]3O[C@@]4(C)CC[C@H]1[C@]32OO4	inactive	inactive	inactive	inactive	inactive	inactive	inactive		inactive	inactive
CN(C)[C@@H]1C(=O)C(C(N)=O)=C(O)[C@@]2(O)C(=O)C3=C(O)c4c(O)cccc4[C@@](C)(O)[C@H]3[C@H](O)[C@@H]12	inactive	inactive	inactive	inactive	inactive	inactive	inactive	inactive	inactive	inactive
C[C@@H]1O[C@@H](O[C@@H]2C=C3CC[C@@H]4[C@@H](CC[C@]5(C)[C@H](c6ccc(=O)oc6)CC[C@@]45O)[C@@]3(C)CC2)[C@H](O)[C@H](O)[C@H]1O	20.9 nM (active)	0.0118 µM (active)	0.0685 µM (active)	0.0685 µM (active)	0.0544 µM (active)	0.0769 µM (active)	0.0415 µM (active)	0.0148 µM (active)	0.0083 µM (active)	0.0148 µM (active)
C[C@]12CC[C@H](O)CC1=CC[C@H]1[C@H]3CCC(=O)[C@@]3(C)CC[C@@H]12	inactive	inactive	inactive	inactive	inactive	inactive	inactive	23.5 µM (active)		18.7 µM (active)
COc1ccc(CC2NCCc3cc(OC)c(OC)cc32)cc1OC (configuration not stated)	inactive	inactive	inactive	inactive		inactive	inactive	inactive	inactive	
O=[N+]([O-])c1ncc[nH]1	inactive	inactive	inactive	inactive	inactive	inactive	inactive		inactive	inactive
CC(C)N[C@@H]1CCn2c(=O)[nH]c3cccc(c32)[C@@H]1O	inactive	inactive	8.63 µM (active)	19.3 µM (active)	4.85 µM (active)	2.73 µM (active)	inactive	1.18 µM (active)	6.62 µM (active)	0.833 µM (active)
COC1=CC(C)=C[C@@H](C)[C@@H](O)[C@@H](C)CC(C)=CC=C[C@H](OC)[C@H]([C@@H](C)[C@@H](O)[C@H](C)[C@@]2(O)C[C@@H](O)[C@H](C)[C@@H](C(C)C)O2)OC1=O	14.8 nM (active)	0.0012 µM (active)	0.109 µM (active)	0.0769 µM (active)	0.0343 µM (active)	0.0485 µM (active)	0.33 µM (active)	0.0023 µM (active)	0.001 µM (active)	0.0037 µM (active)
CC(=Cc1csc(C)n1)[C@@H]1C[C@H]2O[C@@H]2CCC[C@H](C)[C@@H](O)[C@@H](C)C(=O)C(C)(C)[C@@H](O)CC(=O)O1	1 nM (active)	inactive	inactive	inactive	inactive	inactive	0.0012 µM (active)		0.001 µM (active)	
O=C(O)CCCOc1ccc(Cl)cc1Cl	inactive	inactive	inactive	inactive	inactive	inactive	inactive	inactive	inactive	0.313 µM (active)
CC[C@H]1C=CC=CC[C@@H](C)[C@H](O)[C@@](C)(O)C(=O)[C@@H](C)[C@H](O)[C@@H](C)C(=O)[C@@H](C)[C@H](O)[C@@H](C)C=CC(=O)O[C@@H]2[C@@H](C)[C@H](CC1)O[C@]1(CC[C@H](C)[C@H](C[C@@H](C)O)O1)[C@H]2C	1050 nM (active)	18.7 µM (active)	0.137 µM (active)	0.0863 µM (active)	0.0968 µM (active)	0.0769 µM (active)		0.0037 µM (active)	0.264 µM (active)	
